This note sets out measurements from PubChem BioAssay (NCI).

Compounds without any hit were thinned out: in the full panel of roughly 79,000, 15% have a hit. Values without a mark were called inactive. Calls of active or inactive are those of the source. Rule as the data show it: active = growth inhibition above about 70%; inactive = the rest.

The experiment in a line: NCI Yeast Anticancer Drug Screen. Data for the rad52 strain (AID 147).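 Also: 0% = growth of vehicle-treated control cultures.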 Conditions: S. cerevisiae rad52 mutant growth inhibition, active compounds read high. As to the method:
Growth inhibition of yeast strains with defined genetic alterations is measured as a screen for potential anti-cancer activity. Selected strains with alterations in DNA damage repair or cell cycle control were exposed to compounds and growth inhibition was measured relative to vehicle treated controls. The strain used in this assay is rad52

Regarding `CC1=CC(=O)C=CC1=Nc1cc(Cl)c(O)c(Cl)c1`, the growth inhibition (at 1.2 µM) is -39%; the growth inhibition (at 3.7 µM) is -29%; the growth inhibition (at 11.0 µM) is 7%; the growth inhibition (at 33.0 µM) is 66%; the growth inhibition (at 100.0 µM) was 92% (active).

For the compound `COC(=O)c1cnc(Cl)c([N+](=O)[O-])c1`, the growth inhibition reads like this: (at 1.2 µM) 17%; (at 3.7 µM) 53%; (at 11.0 µM) 94% (active); (at 33.0 µM) 98% (active); (at 100.0 µM) 99% (active).

Turning to `COc1cc(C2C3=C(COC3=O)Oc3cc4c(cc32)OCO4)cc(OC)c1O` (stereo not given), the growth inhibition by setting is: (at 1.2 µM) 90% (active); (at 3.7 µM) 86% (active); (at 11.0 µM) 93% (active); (at 33.0 µM) 93% (active); (at 100.0 µM) 94% (active).

As for `Oc1c2c(c(O)c3ccccc13)C1(N=N2)c2ccccc2Oc2ccccc21`, the growth inhibition (at 1.2 µM) was 20%; the growth inhibition (at 3.7 µM) is 72% (active); the growth inhibition (at 11.0 µM) is 98% (active); the growth inhibition (at 33.0 µM) was 97% (active); the growth inhibition (at 100.0 µM) is 93% (active).

For `CC1(C)C(O)OC(O)C1(C)C` (stereo not given), the growth inhibition by setting is: (at 1.2 µM) 0%; (at 3.7 µM) 0%; (at 11.0 µM) 2%; (at 33.0 µM) 7%; (at 100.0 µM) 30%.

With `S=C1N(c2ccc(Cl)cc2)C2=C(N=Nc3ccccc3)C(=Nc3ccccc3S2)N1c1ccccn1`, the growth inhibition reads like this: (at 1.2 µM) 8%; (at 3.7 µM) 16%; (at 11.0 µM) 51%; (at 33.0 µM) 98% (active); (at 100.0 µM) 99% (active).

Regarding `COc1ccc(C2CC(C)(N3CCCC3)Oc3cc4c(cc32)OCO4)cc1` (stereo not given), the growth inhibition is 4% (at 1.2 µM); 5% (at 3.7 µM); 4% (at 11.0 µM); 32% (at 33.0 µM); 94% (active) (at 100.0 µM).

As to `CCN(CC)CCNc1ccc2nc(C)n3c4ccc(OC)cc4c(=O)c1c23`, the growth inhibition (at 1.2 µM) was 22%; the growth inhibition (at 3.7 µM) was 47%; the growth inhibition (at 11.0 µM) was 58%; the growth inhibition (at 33.0 µM) is 75% (active); the growth inhibition (at 100.0 µM) is 83% (active).
